# In the supplement of paper PMC6555819:
# Key:
# Assay in all cases: PBM binding z-score (relative to random genomic background probes); higher = stronger binding; sequences stand for … in GC…GCGATTGACAGCGTAGAATGAAGG
# [1] = tested on: FXR:RXRa (NR concentration 270 nM, RXRa partner concentration 90 nM)
# Summary of the method: (§1)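 Probes were double-stranded and carried 34-nt variable regions with direct-repeat seeds, single-nucleotide variants, half-site ablations and random human genomic background sequences, printed on custom Agilent 4×180K protein-binding microarrays. Arrays were incubated 1 h with ligand-free nuclear receptor dimers in PBS pH 7.4, 2% milk, 0.02% Triton X-100, 1 mM DTT, 0.2 mg/mL BSA and 0.4 mg/ml salmon testes DNA. Antibodies against each partner (one per run) detected binding, and scanned fluorescence was regression-normalized. Binding z-scores use the random background probes as reference.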
# [2] = tested on: LXRa:RXRa (NR concentration 270 nM, RXRa partner concentration 90 nM)
# Summary of the method: as §1
# [3] = tested on: LXRa homodimer (NR concentration 270 nM)
# Summary of the method: as §1
# [4] = tested on: LXRb:RXRa (NR concentration 270 nM, RXRa partner concentration 90 nM)
# Summary of the method: as §1
# [5] = tested on: LXRb homodimer (NR concentration 270 nM)
# Summary of the method: as §1
# [6] = tested on: PPARa:RXRa (NR concentration 270 nM, RXRa partner concentration 90 nM)
# Summary of the method: as §1
# [7] = tested on: PPARg:RXRa (NR concentration 180 nM, RXRa partner concentration 90 nM)
# Summary of the method: as §1
# [8] = tested on: PPARg:RXRa 270nM:90nM, anti-RXR (NR concentration 270 nM, RXRa partner concentration 90 nM)
# Summary of the method: as §1
# [9] = tested on: PPARg:RXRa 30nM:10nM, anti-RXR (NR concentration 30 nM, RXRa partner concentration 10 nM)
# Summary of the method: as §1
# [10] = tested on: PPARg:RXRa 90nM:30nM, anti-RXR (NR concentration 90 nM, RXRa partner concentration 30 nM)
# Summary of the method: as §1
# [11] = tested on: PPARg:RXRa DBDmut IVT, anti-RXR (DBD mutation: RXRa K156A/R161A, NR concentration 270 nM, RXRa partner concentration 90 nM)
# Summary of the method: as §1
# [12] = tested on: PPARg:RXRa IVT, anti-PPARg (NR concentration 270 nM, RXRa partner concentration 90 nM)
# Summary of the method: as §1
# [13] = tested on: PPARg DBDmut:RXRa IVT, anti-PPARg (DBD mutation: PPARg1 K132A/R137A, NR concentration 270 nM, RXRa partner concentration 90 nM)
# Summary of the method: as §1
# [14] = tested on: PPARg DBDmut IVT, anti-PPARg (DBD mutation: PPARg1 K132A/R137A, NR concentration 270 nM)
# Summary of the method: as §1
# [15] = tested on: PPARg homodimer (NR concentration 180 nM)
# Summary of the method: as §1
# [16] = tested on: PXR:RXRa (NR concentration 270 nM, RXRa partner concentration 90 nM)
# Summary of the method: as §1
# [17] = tested on: PXR homodimer (NR concentration 270 nM)
# Summary of the method: as §1
# [18] = tested on: RARa:RXR (NR concentration 270 nM, RXRa partner concentration 90 nM)
# Summary of the method: as §1
# [19] = tested on: RARa homodimer (NR concentration 270 nM)
# Summary of the method: as §1
# [20] = tested on: RARb:RXRa (NR concentration 270 nM, RXRa partner concentration 90 nM)
# Summary of the method: as §1
Sequence,PBM binding z-score [1],PBM binding z-score [2],PBM binding z-score [3],PBM binding z-score [4],PBM binding z-score [5],PBM binding z-score [6],PBM binding z-score [7],PBM binding z-score [8],PBM binding z-score [9],PBM binding z-score [10],PBM binding z-score [11],PBM binding z-score [12],PBM binding z-score [13],PBM binding z-score [14],PBM binding z-score [15],PBM binding z-score [16],PBM binding z-score [17],PBM binding z-score [18],PBM binding z-score [19],PBM binding z-score [20]
CTAACAAGGTGAACAAGGTCGTTGATTACTATTC,1.46,1.2,0.00841,1.71,-0.084,2.7,1.75,1.73,0.38,1.18,4.02,3.71,0.498,0.744,0.877,2.67,1.4,2.21,0.514,2.27
GCTCTTAGTTGAAAGGGCAACCGAATGATTCTCG,0.354,0.538,0.194,0.812,-0.185,1.77,0.987,2.26,0.632,1.71,0.37,0.474,0.11,-0.335,0.85,0.654,-0.0314,1.47,-0.318,2.08
CCTAGCATGCCAGGGTCACTCAAGCATTTCGCTT,2.11,1.85,-0.459,2.23,-0.94,3.15,0.542,1.23,-0.373,0.276,-0.246,0.391,-0.691,-1.32,0.817,2.61,-0.116,3.17,-0.337,2.35
GCTTGTAGAACAAGGTTAAGAAAGACTAAGCTAA,-0.242,0.558,-0.426,0.502,-0.664,1.6,0.852,1.67,0.36,1.11,1.63,1.06,-0.311,-0.211,0.167,0.293,-0.338,0.612,-0.688,0.679
TGATTGAGGTTAAAGATCAGGGAACGTGGCGTCG,3.41,2.42,0.0848,1.85,0.589,4.47,5.23,5.82,4.22,5.94,1.62,3.15,1.39,1.52,0.865,1.96,0.148,2.95,0.729,2.24
TGTCAAAGTTCAAAGGTAACGAAAGTATCCACAC,7.51,6.49,4.27,5.02,1.67,6.08,9.12,7.76,6.04,7.45,0.62,4.53,1.27,1.66,3.32,5.76,3.79,6.83,1.29,5.22
TCATATAGGTAATGGTGAAAGTCGAACGATATGA,-0.32,0.417,-0.0652,0.263,-0.188,1.22,1.43,2.42,3.89,3.12,3.77,2.74,1.66,1.7,0.415,0.253,-0.311,0.342,0.0985,0.417
